High-throughput results as filed in PubChem.
A selection: hits, their analogues and other compounds. The true share with any hit is near 5.7%.
HT1080 IDH1KD tx – qHTS for induction of synthetic lethality in tumor cells producing 2HG: qHTS for the HT-1080-IDH1KD cell line; HT-1080 IDH1 knockdown viability, ATP luminescence, 48 h; Potency, µM (titrated, usually from 46.1 µM), most hits filed as cytotoxic; 2% of 360,000 active
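IDH1KD HT-1080 cells, 750/well, RPMI + 5% FBS; compound pinned after 2 h settling; 48 h, 37 °C; CellTiter-Glo luminescence; % activity normalised to DMSO and no-cell wells; curves fitted, classed by r2 and efficacy.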
KB-V1 MDR tox – qHTS assay for MDR1-selective chemotherapeutics: Primary screen using the drug-selected MDR subline cells KB-V1. 3.4% of 400,000 active. KB-V1 MDR cells viability, CellTiter-Glo, 72 h. AID 1347076, 2019. Potency, µM (highest dose often 46.1 µM), most hits filed as cytotoxic; note: nearly all actives have a fitted effect of over 60% in size
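Cells of the MDR subline KB-V1 are plated, dosed with compound at multiple concentrations, and incubated 72 h at 37 degrees C; CellTiter-Glo is then added and luminescence read after 10 min.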
KB-3-1 cytotox – qHTS assay for MDR1-selective chemotherapeutics: Primary screen using the parental adenocarcinoma cell KB-3-1; KB-3-1 viability, CellTiter-Glo ATP luminescence, 72 h; Potency, µM (titrated, usually from 46.1 µM), actives largely listed as cytotoxic; 1.4% of 400,000 active; AID 1347075, 2019; note: nearly all actives have a fitted effect of over 60% in size
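Parental KB-3-1 adenocarcinoma cells in phenol-red-free DMEM with 10% FBS were pin-treated with compounds at several concentrations, incubated 72 h at 37 °C, and viability read by CellTiter-Glo luminescence; concentration-effect curves were fitted after normalization.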
HT1080-NT tox – qHTS for induction of synthetic lethality in tumor cells producing 2HG: qHTS for the HT-1080-NT fibrosarcoma cell line. HT-1080-NT fibrosarcoma viability, CellTiter-Glo ATP luminescence, 48 h. Potency, µM (doses to about 46.1 µM), hits mostly cytotoxic. 1.6% of 360,000 active. AID 686970, 2013;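 note: NT is the 2HG producing partner of a matched IDH1 knockdown line; nearly all actives have a fitted effect of over 55% in size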
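HT-1080-NT; 750 cells/well; 5% FBS RPMI; 48 h compound, 37 degrees C; CellTiter-Glo luminescence; curve fitting and curve-class assignment.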
Hits are given with their value; – = inactive; ? = inconclusive; · = no result shown. Calls come from the whole dose curve; as a rule, active = well fitted curve in the direction sought with a large enough effect; inconclusive = small, poorly fitted or top-dose-only effect, or another doubt; inactive = no such curve, though single readings can be large; an effect the other way counts as inactive or inconclusive.

SMILES | HT1080 IDH1KD tx | KB-V1 MDR tox | KB-3-1 cytotox | HT1080-NT tox
CCOC(=O)CC1(C)N(S(=O)(=O)c2ccc(C)cc2)c2ccccc2N1S(=O)(=O)c1ccc(C)cc1 | – | ? | – | –
CCCCOc1ccc(C(=O)NCC(=O)NCc2ccccn2)cc1 | – | ? | 0.517µM | –
COc1ccc(-c2ccc(CCC(=O)O)n2-c2ccccc2OC)cc1 | 16µM | ? | ? | 18µM
CC1CCCC/C1=N\Nc1ccc(S(N)(=O)=O)cc1[N+](=O)[O-] (stereo unspecified) | – | – | – | –
CC(C)(C)c1ccc(OCc2ccc(C(=O)N/N=C/c3ccc(O)c(O)c3)cc2)cc1 | ? | ? | ? | 25.9µM
Cc1[nH]c2ccccc2c1C1=CC(=O)C=CC1=O | 21µM | – | ? | –
CC(=O)N(C(C)=O)c1ncc2c([nH]c3ccccc32)c1C#N | 7.1µM | 6.5µM | – | 11µM
COc1cc(C(=O)Nc2cc3c(cc2C)n(C)c(=O)c(=O)n3C)cc(OC)c1OC | · | – | – | ·
CCc1nc(SCc2cc(=O)c3cc(C)ccc3[nH]2)n[nH]1 | · | ? | – | ·
CN(C)CC(O)c1ccc(C=Cc2ccc(Cl)cc2)cc1 (stereo unspecified) | 5.8µM | ? | ? | –
COc1ccc(C)cc1Nc1n[n+](-c2ccccc2)c(-c2cc(OC)c(OC)cc2Br)s1 | – | – | ? | –
Clc1ccccc1-c1nn2c(-c3cc(-c4ccccc4)n[nH]3)nnc2s1 | · | – | – | ·
COc1ccc(OC)c(Nc2cc(C)c3ccccc3n2)c1 | ? | – | – | ?
C/C=C1\NC(=O)[C@H](C)NC(=O)[C@@H](NC(=O)[C@H](Cc2ccc(O)cc2)NC(=O)[C@@H](NC(=O)/C(C)=C/C)C(C)C)[C@@H](C)OC(=O)[C@H](CCCc2ccc(O)cc2)NC(=O)[C@@H](CCC(=O)OC)NC1=O | – | – | – | –
Cc1cc(Nc2cccc(C(F)(F)F)c2)nc2ccc(NC(=O)Cc3ccc(Cl)cc3)cc12 | · | – | – | ·
Cc1nn(C)c(C)c1NC(=O)COc1ccc(F)cc1Br | – | – | – | 13µM
CC(=O)Nc1cccc(OCC(=O)Nc2ccccc2)c1 | – | – | – | –
Cc1cc(C)nc(SCc2ccc(C(=O)N/N=C/c3cccc(O)c3O)cc2)n1 | 2.3µM | ? | ? | ?
CC1CCCN(c2nc(NCc3ccco3)nc(N)c2[N+](=O)[O-])C1 (stereo unspecified) | – | 14.6µM | – | ?
C#CC(=O)N(c1ccc(OC)c(OC)c1)C(C(=O)NC1CCCC1)c1cccs1 (stereo unspecified) | 0.58µM | – | – | 0.12µM
CCCOc1c(Cl)cc(C(=O)Nc2ccc3c(c2)OCO3)cc1OCC | 10µM | ? | ? | ?
CC(NC(=O)Nc1cccc([N+](=O)[O-])c1)(C(F)(F)F)C(F)(F)F | 16µM | ? | 18µM | ?
COc1ccc(NC(=O)Cn2nnc(-c3ccccc3NS(=O)(=O)c3ccccc3)n2)cc1 | ? | 2.9µM | 23µM | –
CCOC(=O)c1[nH]c(C)c(C(=O)c2cc(F)ccc2F)c1C | 0.447µM | ? | 0.92µM | 0.708µM
Cc1ccc(-c2nc3ccccc3s2)cc1S(=O)(=O)N1CCOCC1 | 17.8µM | – | – | –
SMILES | HT1080 IDH1KD tx | KB-V1 MDR tox | KB-3-1 cytotox | HT1080-NT tox
Brc1ccc(C2C3=C(Nc4ncnn42)c2ccccc2OC3c2ccncc2)cc1 (stereo unspecified) | ? | 20.6µM | ? | ?
CCc1ccc(OCC(=O)NC(NC(=S)Nc2ccccc2)C(Cl)(Cl)Cl)cc1 (stereo unspecified) | 16µM | – | ? | 16µM
CSc1ccccc1NC(=O)Cn1c(-c2cscn2)nc2ccccc21 | – | 16µM | – | –
COc1ccc(Cn2c(SCc3ccc(C(=O)NC4CCCC4)cc3)nc3ccncc32)cc1 | · | – | – | ·
COC(=O)C1Cc2ccccc2CN1C(=O)CCl (stereo unspecified) | 15µM | ? | ? | 8.2µM
Cc1c(Cl)cccc1NC(=O)CCn1cnnn1 | · | – | – | ·
C1=Nc2ccccc2/C1=C/c1c[nH]c2ccccc12 | · | – | ? | ·
OC(C1=CC(=Cc2ccncc2)c2ccccc21)c1ccncc1 (stereo unspecified) | – | ? | – | 3.3µM
COc1ccc(-c2ccc(C(=O)NCc3ccccc3)c3occc23)c(C)c1 | ? | – | – | ?
